Results published in PubChem BioAssay (Tox21).
Results filed as inconclusive are left out. Calls of active or inactive are those of the source. Unless noted, the call rests on the fitted dose curve; in most records, active means well fitted curve in the direction sought with a large enough effect in the repeat runs; inconclusive means weak or mixed curves; inactive means no such curve, though single readings can be large; an effect the other way counts as inactive or inconclusive.

Tests used:
[1] = A CellTox Green Cytotoxicity Assay to monitor cytotoxicity in HEK293 cells - 32 hour (AID 1224881); further: nearly all actives have a fitted effect of over 40% in size
Method in brief: (§1)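 HEK293 cells, 600/well, were preincubated 5 hours and then exposed to compounds at 37 C for up to 40 hours. A cell-impermeant cyanine dye staining dead-cell DNA was read by fluorescence at 0, 8, 16, 24, 32 and 40 h time points.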

[2] = A CellTox Green Cytotoxicity Assay to monitor cytotoxicity in HepG2 cells - 0 hour (AID 1224882); further: nearly all actives have a fitted effect of over 35% in size
Method in brief: (§2)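 HepG2 cells, 600/well, preincubated 5 h with CellTox Green dye, then exposed to Tox21 compounds in DMSO at 37 C for up to 40 h. Dead-cell DNA fluorescence read at the indicated time point.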

[3] = A CellTox Green Cytotoxicity Assay to monitor cytotoxicity in HepG2 cells - 32 hour (AID 1224883); further: nearly all actives have a fitted effect of over 50% in size
Method in brief: as §2

[4] = A CellTox Green Cytotoxicity Assay to monitor cytotoxicity in HEK293 cells - 8 hour (AID 1224884); further: nearly all actives have a fitted effect of over 35% in size
Method in brief: as §1

[5] = qHTS RealTime-Glo MT Cell Viability Assay in HepG2 cells - 16 hour (AID 1224885); further: nearly all actives have a fitted effect of over 50% in size
Method in brief: (§3)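 Compound treatment began 5 h after plating HepG2 cells (600/well) with NanoLuc luciferase and prosubstrate. Plates stayed at 37 C for 40 h; luminescence was captured at six time points, 0 h through 40 h.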

[6] = qHTS RealTime-Glo MT Cell Viability Assay in HEK293 cells - 24 hour (AID 1224886); further: top concentration of the series differs between compounds; nearly all actives have a fitted effect of over 50% in size
Method in brief: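 Quantitative high-throughput screen of the Tox21 10K library in HEK293: cells and RealTime-Glo reagents plated together, compound added at 5 h, luminescence monitored through 40 h at 37 C.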

[7] = qHTS RealTime-Glo MT Cell Viability Assay in HEK293 cells - 8 hour (AID 1224887); further: top concentration of the series differs between compounds; nearly all actives have a fitted effect of over 50% in size
Method in brief: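 600 cells/well were plated with the nonlytic NanoLuc/prosubstrate reagent, pre-incubated 5 h, then given 23 nL of compound in DMSO. Incubation at 37 C for 40 h, with luminescence from viable-cell-reduced substrate read repeatedly from 0 h.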

[8] = A CellTox Green Cytotoxicity Assay to monitor cytotoxicity in HEK293 cells - 16 hour (AID 1224888); further: nearly all actives have a fitted effect of over 35% in size
Method in brief: as §1

[9] = qHTS RealTime-Glo MT Cell Viability Assay in HepG2 cells - 0 hour (AID 1224889); further: nearly all actives have a fitted effect of over 50% in size
Method in brief: as §3

[10] = qHTS assay to identify small molecule antagonists of the estrogen receptor alpha (ER-alpha) signaling pathway using the BG1 cell line in the presence of 0.1 nM 17-beta-estradiol - cell viability counter screen (AID 1259241); further: nearly all actives have a fitted effect of over 40% in size
Method in brief: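 Live-cell protease activity (CellTiter-Fluor fluorescence, 30 min) was read in the same wells after VM7Luc4E2 cells had been exposed to compounds with 0.1 nM 17beta-estradiol for 22 hr at 37C.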

[11] = qHTS assay to identify small molecule antagonists of the androgen receptor (AR) signaling pathway using the MDA cell line in the presence of 0.5 nM R1881 - cell viability counter screen (AID 1259242); further: nearly all actives have a fitted effect of over 45% in size
Method in brief: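 MDA-kb2 cells (MMTV-luciferase, AR/GR responsive) were treated with compounds plus 0.5 nM R1881 (final) for 16 hr at 37C, 0% CO2. Viability was then read in the same wells as live-cell protease fluorescence (CellTiter-Fluor, 30 min).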

[12] = biological target: Androgen receptor (Homo sapiens) (UniProt P10275); test: qHTS assay to identify small molecule antagonists of the androgen receptor (AR) signaling pathway using the MDA cell line in the presence of 0.5 nM R1881 (AID 1259243); further: nearly all actives have a fitted effect of over 50% in size
Chain of Androgen receptor (Homo sapiens) (P10275 whole entry, looked up): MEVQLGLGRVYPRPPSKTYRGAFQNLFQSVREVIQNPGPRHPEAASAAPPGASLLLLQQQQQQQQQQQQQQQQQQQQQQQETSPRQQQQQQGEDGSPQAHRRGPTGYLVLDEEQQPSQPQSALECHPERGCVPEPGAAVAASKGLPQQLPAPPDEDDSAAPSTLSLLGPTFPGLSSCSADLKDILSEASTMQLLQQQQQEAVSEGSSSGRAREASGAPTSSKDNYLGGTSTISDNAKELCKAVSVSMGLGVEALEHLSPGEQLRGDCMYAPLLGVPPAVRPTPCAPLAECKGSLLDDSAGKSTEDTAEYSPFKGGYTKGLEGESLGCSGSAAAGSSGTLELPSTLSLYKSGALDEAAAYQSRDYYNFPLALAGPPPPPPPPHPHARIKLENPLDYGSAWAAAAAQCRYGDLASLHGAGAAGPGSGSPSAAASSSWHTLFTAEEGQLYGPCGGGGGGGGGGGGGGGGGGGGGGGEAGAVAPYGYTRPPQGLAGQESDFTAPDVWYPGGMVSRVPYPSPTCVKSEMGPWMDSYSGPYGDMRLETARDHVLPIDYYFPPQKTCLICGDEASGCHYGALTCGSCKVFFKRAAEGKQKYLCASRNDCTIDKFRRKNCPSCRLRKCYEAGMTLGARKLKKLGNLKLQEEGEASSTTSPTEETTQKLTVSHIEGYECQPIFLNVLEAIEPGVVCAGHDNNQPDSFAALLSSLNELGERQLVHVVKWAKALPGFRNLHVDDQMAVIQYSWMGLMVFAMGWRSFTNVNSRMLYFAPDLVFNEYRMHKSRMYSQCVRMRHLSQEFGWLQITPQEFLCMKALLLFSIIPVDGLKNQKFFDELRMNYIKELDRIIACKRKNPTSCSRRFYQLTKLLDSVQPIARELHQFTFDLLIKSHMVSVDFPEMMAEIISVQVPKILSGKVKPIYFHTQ
Method in brief: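 MDA-kb2 cells (MMTV-luciferase, responsive to AR and GR) at 3,000/well, rested 5 h at 37C, 0% CO2, then given compounds plus 0.5 nM R1881 (final) for 16 hr. Luciferase read with ONE-Glo after 30 min at room temperature.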

[13] = biological target: Estrogen receptor (Homo sapiens) (UniProt P03372); test: qHTS assay to identify small molecule antagonists of the estrogen receptor alpha (ER-alpha) signaling pathway using the BG1 cell line in the presence of 0.1 nM 17-beta-estradiol (AID 1259244); further: nearly all actives have a fitted effect of over 50% in size
Chain of Estrogen receptor (Homo sapiens) (P03372 whole entry, looked up): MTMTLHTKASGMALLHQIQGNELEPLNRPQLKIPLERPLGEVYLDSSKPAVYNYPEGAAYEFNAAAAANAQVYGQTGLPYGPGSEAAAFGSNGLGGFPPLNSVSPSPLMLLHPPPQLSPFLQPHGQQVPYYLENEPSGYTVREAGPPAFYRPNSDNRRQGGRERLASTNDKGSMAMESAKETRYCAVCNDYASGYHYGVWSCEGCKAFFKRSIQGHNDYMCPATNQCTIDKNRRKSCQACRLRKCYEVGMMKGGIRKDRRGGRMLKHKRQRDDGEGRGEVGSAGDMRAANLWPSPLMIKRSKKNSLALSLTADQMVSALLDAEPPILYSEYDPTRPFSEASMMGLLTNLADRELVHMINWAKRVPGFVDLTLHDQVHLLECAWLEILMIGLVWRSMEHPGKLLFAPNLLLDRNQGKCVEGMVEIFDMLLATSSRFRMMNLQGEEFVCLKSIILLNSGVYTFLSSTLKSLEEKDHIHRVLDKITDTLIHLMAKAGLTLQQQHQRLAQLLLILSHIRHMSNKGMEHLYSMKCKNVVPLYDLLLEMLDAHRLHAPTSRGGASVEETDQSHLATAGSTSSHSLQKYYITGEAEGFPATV
Method in brief: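 VM7Luc4E2 cells (endogenous full-length ER-alpha, 4×ERE-luciferase), kept 5 days in phenol red-free, charcoal-stripped FBS medium; 4,000 cells/well. Compounds added with 0.1 nM (final) 17beta-estradiol, 22 hr at 37C; luminescence read with ONE-Glo after 30 min.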

[14] = qHTS assay to identify small molecule HDAC inhibitors (AID 1259364); further: top concentration of the series differs between compounds; nearly all actives have a fitted effect of over 45% in size
Method in brief: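 Wild-type HCT-116 cells, plated overnight at 37 C, exposed to compounds 2 hr at 37 C; luminogenic HDAC-Glo substrate then added 30 min at room temperature. Luminescence reports relative endogenous class I/II HDAC activity.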

[15] = qHTS assay to identify small molecule HDAC inhibitors - cell viability counter screen (AID 1259365)
Method in brief: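 HCT-116 (wild type), 1,500 cells/well, overnight 37C/5% CO2; compound in DMSO 2hr; CellTiter-Glo 30min RT; luminescence read.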

[16] = qHTS assay to identify small molecule agonists of the sonic hedgehog signaling (Shh) pathway - cell viability counter screen (AID 1259366); further: nearly all actives have a fitted effect of over 50% in size
Method in brief: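 CellTiter-Fluor fluorescence read-out, 1 hr at 37C, added after 23hr compound exposure. Cells: 3T3 Gli1-Luc, an NIH/3T3 clone with stably integrated Gli1-Luc reporter, plated 4hr before compound.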

[17] = qHTS assay to identify small molecule antagonists of the sonic hedgehog signaling (Shh) pathway - cell viability counter screen (AID 1259367); further: nearly all actives have a fitted effect of over 55% in size
Method in brief: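 Seed 3T3 Gli1-Luc cells at 2,000 per well; incubate 4 hr; add compound in DMSO, then conditioned medium; incubate at 37C with 5% CO2; add CellTiter-Fluor after 23 hr; read fluorescence 1 hr later.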

[18] = qHTS assay to identify small molecule agonists of the sonic hedgehog signaling (Shh) pathway (AID 1259368; calls by dose curve;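 further: NIH/3T3-derived 3T3Gli1-Luc cells carrying a stable Gli1-driven firefly luciferase reporter; series mostly up to about 92 µM; nearly all actives have a fitted effect of over 15% in size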)
Method in brief: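 NIH/3T3-derived 3T3Gli1-Luc cells with stably integrated Gli1-driven firefly luciferase, 2,000 cells/well, compounds added after 4 hr. Incubated 24 hr at 37C, 5% CO2; luminescence read after 30 min with luciferase reagent at room temperature.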

[19] = A CellTox Green Cytotoxicity Assay to monitor cytotoxicity in HepG2 cells - 8 hour (AID 1224890); further: nearly all actives have a fitted effect of over 45% in size
Method in brief: as §2

[20] = qHTS assay to identify small molecule phospholipidosis (PLD) inducers (AID 1259344; active means well fitted curve in the direction sought with a large enough effect; an effect the other way counts as inactive or inconclusive)
Method in brief: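 Quantitative HTS in HepG2: compound plus LipidTOX Red dye for 24 h, paraformaldehyde fixation with Hoechst 33342, widefield high-content imaging; amiodarone as positive and DMSO as negative control.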
On the % scale 0 is the no-effect control and ±100 the full control effect.

CN(C)CCN(Cc1ccsc1)c1ccccn1
inactive: Potency [1] | Potency [2] | Potency [3] | Potency [4] | Potency [5] | Potency [6] | Potency [7] | Potency [8] | Potency [9] | Potency [10] | Potency [11] | Potency [12] | Potency [13] | Potency [14] | Potency [15] | Potency [16] | Potency [17] | outcome [18]

COc1cccc(N(C)C(=S)Oc2ccc3c(c2)CCCC3)n1
inactive: Potency [1] | Potency [2] | Potency [3] | Potency [4] | Potency [5] | Potency [6] | Potency [7] | Potency [8] | Potency [9] | Potency [19] | Potency [11] | Potency [20] | Potency [14] | Potency [15] | Potency [16] | Potency [17] | outcome [18]

CC(=O)NO
inactive: Potency [1] | Potency [2] | Potency [3] | Potency [4] | Potency [5] | Potency [6] | Potency [7] | Potency [8] | Potency [9] | Potency [19] | Potency [10] | Potency [11] | Potency [12] | Potency [20] | Potency [14] | Potency [15] | Potency [16] | Potency [17] | outcome [18]

CC1(c2ccccc2)OC(C(=O)O)=CC1=O (configuration not stated)
inactive: Potency [1] | Potency [2] | Potency [3] | Potency [4] | Potency [5] | Potency [6] | Potency [7] | Potency [8] | Potency [19] | Potency [11] | Potency [20] | Potency [14] | Potency [15] | Potency [16] | Potency [17] | outcome [18]

O=C(O)c1ccccc1Cl
inactive: Potency [1] | Potency [2] | Potency [3] | Potency [4] | Potency [5] | Potency [6] | Potency [7] | Potency [8] | Potency [9] | Potency [19] | Potency [10] | Potency [11] | Potency [14] | Potency [15] | Potency [16] | Potency [17] | outcome [18]

O=C(CS)Nc1ccccc1
inactive: Potency [1] | Potency [2] | Potency [3] | Potency [4] | Potency [5] | Potency [6] | Potency [7] | Potency [8] | Potency [9] | Potency [19] | Potency [10] | Potency [11] | Potency [13] | PLD induction [20] 0.942% [at 7.66 µM] | Potency [14] | Potency [15] | Potency [16] | Potency [17] | outcome [18]

CNC(=O)CN(CCN(CCN(CC(=O)[O-])CC(=O)NC)CC(=O)[O-])CC(=O)[O-].O.[Gd+3]
inactive: Potency [1] | Potency [2] | Potency [3] | Potency [4] | Potency [5] | Potency [6] | Potency [7] | Potency [8] | Potency [9] | Potency [10] | Potency [11] | Potency [20] | Potency [14] | Potency [15] | Potency [16] | Potency [17] | outcome [18]

CC(CC=O)c1ccccc1 (configuration not stated)
inactive: Potency [1] | Potency [2] | Potency [3] | Potency [4] | Potency [5] | Potency [6] | Potency [8] | Potency [9] | Potency [19] | Potency [10] | Potency [11] | Potency [13] | Potency [14] | Potency [15] | Potency [16] | Potency [17] | outcome [18]

CN(C)CCN(Cc1ccc(Cl)cc1)c1ccccn1
inactive: Potency [1] | Potency [2] | Potency [3] | Potency [4] | Potency [5] | Potency [6] | Potency [7] | Potency [9] | Potency [19] | Potency [10] | Potency [11] | PLD induction [20] -3.78% [at 0.137 µM] | Potency [14] | Potency [15] | Potency [17] | outcome [18]

O=C(O)CNCC(=O)O
inactive: cytotoxicity increase [1] 4.03% [at 6.97 µM] | cytotoxicity [2] -10.6% [at 6.97 µM] | cytotoxicity increase [3] -4.58% [at 6.97 µM] | cytotoxicity increase [4] -1.38% [at 6.97 µM] | activity change, negative = cytotoxic [5] -0.86% [at 6.97 µM] | activity change, negative = cytotoxicity [6] -8.06% [at 6.97 µM] | activity change [8] 2.15% [at 6.97 µM, active compounds read high] | activity change, negative = cytotoxicity [9] -5.44% [at 6.97 µM] | cytotoxicity increase [19] 3.91% [at 6.97 µM] | activity change, negative = cytotoxicity [10] 0.833% [at 8.39 µM] | viability change, negative = cytotoxic [11] -0.633% [at 8.39 µM] | activity, negative = inhibition [12] -3.67% [at 8.39 µM] | activity change, negative = inhibition [13] -6.61% [at 8.39 µM] | activity change, negative = inhibition [14] 10.7% [at 8.39 µM] | activity change, negative = cytotoxicity [15] -5.53% [at 8.39 µM] | viability change, negative = cytotoxic [16] 1.7% [at 8.39 µM] | viability change, negative = cytotoxic [17] 3.32% [at 8.39 µM] | activity change [18] 0.375% [at 8.39 µM]

Cc1cc(N)c2cc(NC(=O)Nc3ccc4nc(C)cc(N)c4c3)ccc2n1
inactive: Potency [1] | Potency [2] | Potency [3] | Potency [4] | Potency [5] | Potency [6] | Potency [8] | Potency [9] | Potency [19] | Potency [10] | Potency [11] | Potency [12] | Potency [14] | Potency [15] | outcome [18]

CCCCCCCC/C=C\CCCCCCCC(=O)OCC
inactive: Potency [1] | Potency [2] | Potency [3] | Potency [4] | Potency [5] | Potency [7] | Potency [8] | Potency [9] | Potency [19] | Potency [10] | Potency [11] | Potency [14] | Potency [15] | Potency [16] | Potency [17] | outcome [18]

Nc1cccc(S(=O)(=O)c2cccc(N)c2)c1
inactive: Potency [1] | Potency [2] | Potency [3] | Potency [4] | Potency [5] | Potency [6] | Potency [7] | Potency [9] | Potency [19] | Potency [10] | Potency [11] | Potency [13] | Potency [14] | Potency [15] | Potency [16] | Potency [17] | outcome [18]

S=C([S-])NCCNC(=S)[S-].[Mn+2]
inactive: Potency [1] | Potency [2] | Potency [3] | Potency [4] | Potency [5] | Potency [7] | Potency [8] | Potency [9] | Potency [19] | Potency [10] | Potency [11] | Potency [14] | Potency [15] | Potency [17] | outcome [18]
